PubChem BioAssay

experiment: forskolin-driven CRE-LacZ activity in PC12 – cell-based, CRE-LacZ reporter, forskolin-stimulated, primary screen (AID 1146); details: luminescence, 4.5 h, higher = more signal, called active from +8 up or from −8 down;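 also: PC12 cells with 6xCRE LacZ reporter stimulated by forskolin 10 µM; beta-galactosidase reporter signal reflecting CREB driven transcription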

z-score, inactive:
CC(=O)OC[C@H]1O[C@@H](ON=C[C@@H](C)[C@H](OCc2ccccc2)C(C)C)[C@H](OC(C)=O)[C@@H](OC(C)=O)[C@@H]1OC(C)=O 0.1
CN1C(=O)C2C=CC(C(O)C(c3ccccc3)c3ccccc3)N(NC(=O)OC(C)(C)C)C2C1=O (stereo unspecified) 0.0964
COC(=O)C1=C(C)N(Cc2ccccc2)[C@]23O[C@](C(=O)OC)(C(=O)N2[C@@H]1c1ccccc1)[C@H]1CCOC(=O)[C@H]13 -0.213
C=C(CCCC)C(=O)CC[C@@H](OC(C)=O)c1cccc(OCCO)c1 2.58
CO[C@@H]1COC(=O)CC=C[C@@H](C)[C@@H]2C=C[C@@H](O)[C@@H](COC(=O)CC=C[C@H]1C)O2 0.427
COC(=O)[C@@]1(Cc2ccccc2)[C@H]2c3cc(C(=O)N4CCCC4)n(Cc4ccccn4)c3C[C@H]2CN1C(=O)c1ccccc1 1.06
CCOC(=O)NN=C1C[C@@H](O)[C@@H](O)[C@@H]2[C@@H]3C(=O)N(C(C)(C)C)C(=O)[C@@H]3CC[C@@H]12 0.244
C=CCN1C(=O)[C@]2(O[C@H](CCn3cc(CCO)nn3)[C@@H]([Si](C)(C)c3ccc(OC)cc3)[C@@H]2C)c2cc(N3CCOC3=O)ccc21 0.144
CCOc1ccc(N2C(=O)/C(=C/C=C/c3ccccc3OC)S(=O)(=O)C2c2cccc([N+](=O)[O-])c2)cc1 (stereo unspecified) -1.2
O[C@@H](Cc1ccccc1)[C@H]1C2C=CCCC(c3ccccc3)=C2CN1Cc1cccc(Cl)c1 (stereo partly specified) 1.44
CO[C@H]1O[C@H](CO)[C@@H](OC(=O)Nc2ccc(C#N)cc2)[C@H](OC(=O)c2cc3ccccc3[nH]2)[C@H]1OC(=O)c1cc2ccccc2[nH]1 -1.03
Cc1ccc(S(=O)(=O)N[C@@H]2COC(=O)[C@H](C)COC(=O)CC=C[C@H]2C)cc1 -0.262
C=CC[C@@H]1C=C[C@H](ON=C2c3cc(OC)ccc3O[C@H](c3cccc(OC)c3)[C@H]2O)[C@@H](CO)O1 0.442
C=CCC(OC(C)=O)[C@@H]1[C@@H](N(Cc2cc3ccccc3o2)C(=O)Cc2ccc(F)cc2)c2cc(OCCCO)ccc2N1C(=O)Cc1ccc(OC)cc1 (stereo partly specified) 0.515
CCOC(=O)[C@H](CC(C)C)NC(=O)CCC1CC(OC(=O)NCCc2ccc(F)cc2)CC2(CCCC(COC(=O)NCc3ccccc3)O2)O1 (stereo partly specified) 0.659
O=C1[C@H]2[C@H]3[C@H](O)[C@H](O)CC(=NOC[C@@H](O)COCc4ccco4)[C@H]3CC[C@H]2C(=O)N1Cc1ccc2c(c1)OCO2 0.0952
CC(CCC(=O)OC[C@H]1O[C@H](C#Cc2ccccc2)C=C[C@@H]1Oc1ccc(C)cc1)=NOC[C@@H](O)[C@H]1O[C@@H]2OC(C)(C)O[C@@H]2[C@H]1O 0.0046
CC(C)(C)N1CC=CC23O[C@@H]4C=CCCOC(=O)C4[C@H]2C(=O)N(CCCCCO)[C@@H]3C1=O (stereo partly specified) -0.329
CCc1cc2c(nc1CC)CCN(CCC(C)=NO[C@@H](C)c1cc(-c3c(C)cc(C)cc3C)no1)C2 0.446
CC(C)CON=C1C[C@@H](O)[C@@H](O)[C@@H]2[C@@H]3C(=O)N(Cc4ccccc4)C(=O)[C@@H]3CC[C@@H]12 0.462
COCCCNC(=O)[C@@]1(C)c2ccccc2C(=O)N(Cc2ccc(OC(F)(F)F)cc2)[C@H]1c1ccc(CO)cc1 -0.0912
O=C1C2=CC[C@H]3C(=O)N(Cc4ccc5c(c4)OCO5)C(=O)[C@H]3[C@H]2[C@H](O)[C@@H]2O[C@H]12 -0.454
COc1ccc(O[C@H]2C=C[C@@H](c3ccccc3)O[C@@H]2COC(=O)CCC(C)=NOC(C)CN2CCCCc3nc(C)c(C)cc32)cc1 (stereo partly specified) 0.287
CC(CCN1CCCCc2nc(C)c(C)cc21)=NOC(C)CN1CCCCc2nc(C)c(C)cc21 (stereo unspecified) 0.907
O=C1[C@H]2[C@H]3[C@H](O)[C@H](O)CC(=NOCc4ccccc4)[C@@H]3CC[C@H]2C(=O)N1C1CCCCC1 0.182
COc1ccc([Si](C)(C)[C@@H]2[C@@H](CCO)O[C@]3(C(=O)N(Cc4ccc(NC(C)=O)cc4)c4ccccc43)[C@H]2C)cc1 -2.33
Cc1cc2c(c(=O)o1)[C@H](O)[C@H]1O[C@H]1C2=O 2.18
O=C1[C@H]2[C@H]3[C@H](O)[C@H](O)CC(=NOC[C@@H](O)COCc4ccco4)[C@H]3CC[C@H]2C(=O)N1C1CCCCC1 0.279
[N-]=[N+]=Nc1ccccc1C[C@@]1(C(N)=O)N=C(c2ccc(OCCCO)cc2)O[C@@H]1c1ccccc1 -1.39
CCOC(=O)NN=C1C[C@@H](O)[C@@H](O)[C@@H]2[C@@H]3C(=O)N(CC)C(=O)[C@@H]3CC[C@@H]12 0.104
CC(C)NC(=O)[C@@]1(c2ccc([N+](=O)[O-])cc2)CC(=O)N(CC23CC4CC(CC(C4)C2)C3)[C@@H]1c1ccc(CO)cc1I 0.0456
COC(=O)C1(C)C=C2C(=C(c3ccccc3)C(=O)C2C)CN1 (stereo unspecified) -0.0287
O=C1[C@H]2[C@H]3[C@H](O)[C@H](O)CC(=NO[C@@H]4O[C@H](CO)[C@@H](O)[C@H](O)[C@H]4O)[C@@H]3CC[C@H]2C(=O)N1Cc1ccccc1 0.488
CCOC(=O)CCN1C(=O)[C@H]2[C@H]3[C@H](O)C=CC(=O)[C@@H]3CC[C@H]2C1=O -0.297
Cc1cc2c(nc1C)CCCN2CC(C)ON=C1[C@H]2CCn3c(=O)n(-c4ccccc4)c(=O)n3[C@H]2[C@H](O)[C@@H]2O[C@H]12 (stereo partly specified) 0.533
CCCCc1nc2c(c3c1C[C@H](C)OC3)CN(CCC(C)C)CC2 -1.14
